The test system of one test is KIT.
Consider `COc1cc2nccc(Nc3ccc(OCc4ccc(NC(C)=O)cc4)cc3)c2cc1OC` [GW440135], for which the Kinases covered entry was “KIT”.
Same read-out and setting: with `Cl.O=C(Nc1ccc(Oc2ccc3[nH]c(NC(=O)c4ccco4)nc3c2)cc1)Nc1cc(C(F)(F)F)ccc1F` [GW683134A] the entry was “KIT”.
For `Nc1n[nH]c2ncc(-c3ccccc3)cc12` [SB-517081], the Kinases covered result is reported as “KIT”.
The same measure, in the same setting: with `O=C(Nc1ccccc1)Nc1cccc(Oc2ccc3nccn3n2)c1` [TPKI-39] the entry was “KIT”; with `C/C(Nc1ccc(S(N)(=O)=O)cc1)=C1/C(=O)Nc2ccccc21` [GW335962X], “KIT”; with `CCS(=O)(=O)c1ccc(OC)c(Nc2ncc(-c3cccc(OC)c3)o2)c1` [GW580509X], “KIT”.
As for `CCS(=O)(=O)c1ccc(OC)c(Nc2ncc(-c3cccc(F)c3)o2)c1` [GW621970X], the Kinases covered result is given as “KIT”.
On the same count and under the same terms, to `Nc1ncnc2occ(-c3ccc(NC(=O)Nc4cc(C(F)(F)F)ccc4F)cc3)c12` [GW770249X] belongs “KIT”.
Same read-out and setting: to `Cn1ccc2ncnc(Oc3ccc(NC(=O)Nc4ccccc4)cc3)c21` [TPKI-69] belongs “KIT”.

Another test relates to LRRK2.
Turning to `CNc1nc(Nc2ccc(C(=O)N3CCOCC3)cc2OC)ncc1Cl` [HG-10-102-01], the Kinases covered result is given as “LRRK2”.
`C[C@@H]1CCNC(=O)c2cc3ccc(C(=O)Nc4nc5ccccc5n4CCCN(C)C)cc3n21` [BI00645435]: the Kinases covered entry is “LRRK2”.
Same read-out and setting: to `O=C(Nc1cccnc1)c1cc(-c2ccnc(F)c2)ccc1OCc1ccccc1` [GSK2578215] belongs “LRRK2”; to `CNc1nc(Nc2ccc(C(=O)N3CCOCC3)cc2OC)nc2[nH]cc(Cl)c12` [JH-II-127], “LRRK2”.

These data come from publication PMC7826789 (International Journal of Molecular Sciences, 2021).
